Results: PubChem BioAssay (NCATS)
Results filed as inconclusive are left out. Unless noted, calls follow the shape of the dose curve; as a rule, active = well fitted curve in either direction with a large enough effect (not every such curve was filed as active); inconclusive = small, poorly fitted or top-dose-only effect, or another doubt; inactive = flat fitted curve, though single readings scatter.

Columns and labels:
[1] = AP1 Signaling Pathway (AID 357); details: ME-180 AP-1-bla reporter, EGF-induced, beta-lactamase ratio, 5 h; at 17.2 µM (top of the series) unless noted;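 also: ME-180 reporter cells stimulated with EGF at its EC50 level; % is scaled to controls: 0 for no effect and ±100 for the full control effect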
Outline: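 A ratiometric CCF4 readout (405 nm excitation; 460 and 530 nm emission) quantified AP-1-driven beta-lactamase in ME-180 cells after 5 h with compound and EC50 EGF; AC50 values were derived for activators and inhibitors.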

[2] = NFAT Signaling Pathway (AID 444); details: Jurkat NFAT-bla M1, carbachol, beta-lactamase ratio, 5 h; at 17.2 µM (top of the series) unless noted;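 also: carbachol stimulus at about its EC50 of 1 µM final; % is scaled to controls: 0 for no effect and ±100 for the full control effect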
Outline: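 Read-out: CCF4 FRET ratio (460 nm/530 nm) after 1 h RT dye loading, used for %activity and AC50 from titration series. Cells: Jurkat NFAT-β-lactamase/M1 line, treated with compound plus 1 uM carbachol for 5 h, 37 °C.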

[3] = Stat Signaling Pathway (AID 446); details: ME-180 SIE beta-lactamase reporter, IL-6 stimulated, 5 h; at 17.2 µM (top of the series) unless noted;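 also: ME-180 cervical cancer cells given 40 pM IL-6 alongside compound; SIE-controlled beta-lactamase reporter measured as 460/530 nm FRET emission ratio; % is scaled to controls: 0 for no effect and ±100 for the full control effect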
Outline: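 Reporter line: ME-180 cervical carcinoma, SIE-beta-lactamase. Treatment: compound with 40 pM IL-6, 5 hrs, 37 C, in low-serum OPTI-MEM with 10 mM HEPES pH 7.3. Detection: 460/530 nm fluorescence.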

[4] = molecular target: Glucocorticoid receptor (Homo sapiens) (UniProt P04150); experiment: GR-GFP Redistribution (AID 450;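 active = compounds whose dose series gives a full or clear partial fitted curve of increased nuclear translocation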; also: potency is read from the fitted curve at half-maximal effect)
Glucocorticoid receptor (Homo sapiens), sequence (P04150 whole entry, looked up): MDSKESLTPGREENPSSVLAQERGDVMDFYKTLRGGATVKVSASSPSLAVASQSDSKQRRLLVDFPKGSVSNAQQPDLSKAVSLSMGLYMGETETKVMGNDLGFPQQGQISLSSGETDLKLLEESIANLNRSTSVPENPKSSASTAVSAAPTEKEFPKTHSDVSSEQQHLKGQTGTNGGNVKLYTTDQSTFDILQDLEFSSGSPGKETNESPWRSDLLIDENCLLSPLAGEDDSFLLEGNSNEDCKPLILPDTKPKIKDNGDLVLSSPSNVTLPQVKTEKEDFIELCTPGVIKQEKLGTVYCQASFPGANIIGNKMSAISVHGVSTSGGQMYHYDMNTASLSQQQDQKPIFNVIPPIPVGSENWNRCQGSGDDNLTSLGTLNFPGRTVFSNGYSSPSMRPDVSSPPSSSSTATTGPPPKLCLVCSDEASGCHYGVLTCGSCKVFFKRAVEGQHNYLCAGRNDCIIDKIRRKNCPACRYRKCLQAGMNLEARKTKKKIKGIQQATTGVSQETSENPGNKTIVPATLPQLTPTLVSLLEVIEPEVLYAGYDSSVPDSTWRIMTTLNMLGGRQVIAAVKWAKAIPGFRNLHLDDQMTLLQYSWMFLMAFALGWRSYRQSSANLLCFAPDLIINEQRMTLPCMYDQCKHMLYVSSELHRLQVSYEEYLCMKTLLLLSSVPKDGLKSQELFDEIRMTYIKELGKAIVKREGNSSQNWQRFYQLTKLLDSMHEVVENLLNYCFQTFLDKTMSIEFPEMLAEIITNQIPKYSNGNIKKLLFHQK

CC(C(=O)N1CCOCC1)N1C(=O)c2ccccc2C1=O (centres undefined)
inactive: activity change, negative = inhibition [1] 14.2% | activity change, negative = inhibition [2] -4.66% | activity, negative = inhibition [3] 10.1% | Potency [4] > 20.6 µM

COc1ccc(C2=CC(c3cccc(OC)c3)n3nnnc3N2)cc1 (centres undefined)
inactive: activity change, negative = inhibition [1] -24.4% | activity change, negative = inhibition [2] 1.4% | activity, negative = inhibition [3] -2.84% | Potency [4] > 20.6 µM

CCOC(=O)CC1=C(C(=O)OCC)C(c2cc(OC)c(OC)cc2OC)C(C#N)=C(N)O1 (centres undefined)
inactive: activity change, negative = inhibition [1] 0.567% | activity change, negative = inhibition [2] -1.8% | activity, negative = inhibition [3] 10.5% | Potency [4] > 20.6 µM

CCOC(=O)c1cc2cc(OC)ccc2[nH]1
inactive: activity change, negative = inhibition [1] -4.55% | activity change, negative = inhibition [2] -5% | activity, negative = inhibition [3] -4.94% | Potency [4] > 20.6 µM

CN1CCN(CCCCC(=O)c2ccccc2)CC1
inactive: activity change, negative = inhibition [1] 16.6% | activity change, negative = inhibition [2] -15.1% | activity, negative = inhibition [3] 9.37% | Potency [4] > 20.6 µM

Cc1ccc2[nH]c3c(N4CCOCC4)ncnc3c2c1
inactive: activity change, negative = inhibition [1] -7.05% | activity change, negative = inhibition [2] 18.4% | activity, negative = inhibition [3] -10.6% | Potency [4] > 20.6 µM

CCN1CCc2c(C#N)c(NCc3ccccc3)nc(N(CC)CC)c2C1
inactive: activity change, negative = inhibition [1] 2.07% | activity change, negative = inhibition [2] 1.29% | activity, negative = inhibition [3] 12.6% | Potency [4] > 20.6 µM

CCOC(=O)c1c(CNCCN(CC)CC)n(C)c2cc(Br)c(OC)cc12
inactive: activity change, negative = inhibition [1] 5.94% | activity change, negative = inhibition [2] 5.36% | activity, negative = inhibition [3] -6.2% | Potency [4] > 20.6 µM

CSc1nnc(C)c(=O)[nH]1
inactive: activity change, negative = inhibition [1] -4.3% | activity change, negative = inhibition [2] -8.38% | activity, negative = inhibition [3] 14.8% | Potency [4] > 20.6 µM

CCC1(C)Cc2c(sc(NC(=O)CCC(=O)O)c2C#N)CO1 (centres undefined)
inactive: activity change, negative = inhibition [1] 4.06% | activity change, negative = inhibition [2] 0.708% | activity, negative = inhibition [3] 9.62% | Potency [4] > 20.6 µM

CCSc1nnc(NC(=O)C(C)(C(F)(F)F)C(F)(F)F)s1
inactive: activity change, negative = inhibition [1] -11.1% | activity change, negative = inhibition [2] -18.1% | activity, negative = inhibition [3] -24.8% | Potency [4] > 20.6 µM

OC(CNCCCN1CCCCC1)COc1ccccc1 (centres undefined)
inactive: activity change, negative = inhibition [1] -10.5% | activity change, negative = inhibition [2] -28.5% | activity, negative = inhibition [3] 9.93% | Potency [4] > 20.6 µM

CCOC(=O)C(C)Oc1ccc2c(C)cc(=O)oc2c1C(C)=O (centres undefined)
inactive: activity change, negative = inhibition [1] 3.53% | activity change, negative = inhibition [2] 2.57% | activity, negative = inhibition [3] 4.2% | Potency [4] > 20.6 µM

COC(=O)c1ccc(CSc2nc(N3CCOCC3)c3c(c2C#N)CC(C)(C)OC3)o1
inactive: activity change, negative = inhibition [1] -9.04% | activity change, negative = inhibition [2] -8.92% | activity, negative = inhibition [3] 20% | Potency [4] > 20.6 µM

CC1CN(C2CCN(S(=O)(=O)Cc3ccccc3)CC2)CC(C)O1 (centres undefined)
inactive: activity change, negative = inhibition [1] 3.47% | activity change, negative = inhibition [2] -2.24% | activity, negative = inhibition [3] 5.06% | Potency [4] > 20.6 µM

CC(O)(C#CCN1CCOCC1)c1ccccc1 (centres undefined)
inactive: activity change, negative = inhibition [1] -0.153% | activity change, negative = inhibition [2] 8.45% | activity, negative = inhibition [3] 7.2% | Potency [4] > 20.6 µM

COc1ccc(Cl)cc1N=Cc1c(O)cc(C)oc1=O
inactive: activity change, negative = inhibition [1] -3.56% | activity change, negative = inhibition [2] -6.83% | activity, negative = inhibition [3] 5.26% | Potency [4] > 20.6 µM

O=C(O)C1CCCCN1S(=O)(=O)c1cccc2nsnc12 (centres undefined)
inactive: activity change, negative = inhibition [1] 0.243% | activity change, negative = inhibition [2] 1.79% | activity, negative = inhibition [3] 5.88% | Potency [4] > 20.6 µM

Cn1cc(Cl)nc1C(O)c1ccccc1 (centres undefined)
inactive: activity change, negative = inhibition [1] 2.37% | activity change, negative = inhibition [2] -2.26% | activity, negative = inhibition [3] 6.92% | Potency [4] > 20.6 µM

O=C1CC(c2ccccc2)NC(=O)N1 (centres undefined)
inactive: activity change, negative = inhibition [1] 8.17% | activity change, negative = inhibition [2] -2.15% | activity, negative = inhibition [3] -0.378% | Potency [4] > 20.6 µM

CCn1c(SC(C)C(=O)O)nc2sc3c(c2c1=O)CCC3 (centres undefined)
inactive: activity change, negative = inhibition [1] 2.76% | activity change, negative = inhibition [2] 17.5% | activity, negative = inhibition [3] -5.33% | Potency [4] > 20.6 µM

COC(=O)CNC(=O)c1c(C)cc(=O)oc1C
inactive: activity change, negative = inhibition [1] 21.5% | activity change, negative = inhibition [2] 13.6% | activity, negative = inhibition [3] 5.86% | Potency [4] > 20.6 µM

Cn1c(=O)c2c(nc(OCc3cccnc3)n2Cc2ccccc2)n(C)c1=O
inactive: activity change, negative = inhibition [1] -9.82% | activity change, negative = inhibition [2] -6.31% | activity, negative = inhibition [3] -1.88% | Potency [4] > 20.6 µM

COCCNc1ncnc2c1cnn2-c1ccc(Cl)cc1
inactive: activity change, negative = inhibition [1] -9.71% | activity change, negative = inhibition [2] -10.4% | activity, negative = inhibition [3] 2.93% | Potency [4] > 20.6 µM

COC(=O)CN1C2(C#N)CCCCC2CC2CCCCC21C#N (centres undefined)
inactive: activity change, negative = inhibition [1] 2.79% | activity change, negative = inhibition [2] -12.3% | activity, negative = inhibition [3] 13% | Potency [4] > 20.6 µM

O=C1CCC(=O)N1CN(Cc1ccco1)CN1C(=O)CCC1=O
inactive: activity change, negative = inhibition [1] 7.15% | activity change, negative = inhibition [2] 5.38% | activity, negative = inhibition [3] 0.484% | Potency [4] > 20.6 µM
